Measured values taken from PubChem BioAssay (Tox21).
Records with an inconclusive call do not appear. Calls of active or inactive are those of the source. The call rests on the fitted dose curve; in most records, active means well fitted activation curve with a large enough effect in the signal ratio in the repeat runs, with a control signal flat (not every such curve was filed as active); inconclusive means weak or mixed curves, or effect the other way; inactive means no such curve, though single readings can be large or run the other way; the % refers to the signal ratio.

Biological target: Androgen receptor (Homo sapiens) (UniProt P10275)
Test: qHTS assay to identify small molecule agonists of the androgen receptor (AR) signaling pathway (AID 743036)
Conditions: HEK293 AR-UAS-bla GripTite, beta-lactamase FRET ratio, 16 h; series mostly up to 62.4 µM
From the text: U.S. Tox21 Program National Center for Advancing Translational Sciences [NCATS] NIH Chemical Genomics Center [NCGC] U.S. Environmental Protection Agency [EPA] National Institutes of Environmental Health Sciences [NIEHS] National Toxicology Program [NTP] U.S. Food and Drug Administration [FDA] Tox21 Assay Overview: Androgen receptor (AR), a nuclear hormone receptor, plays a critical role in AR-dependent prostate cancer and other androgen related diseases. Endocrine disrupting chemicals (EDCs) and their interactions with steroid hormone receptors like AR may cause disruption of normal endocrine function as well as interfere with metabolic homeostasis, reproduction, developmental and behavioral functions. To identify the compounds that activate AR signaling, GeneBLAzer AR-UAS-bla-GripTite cell line (Invitrogen, Carlsbad, CA, USA) containing a beta-lactamase reporter gene under the control of an Upstream Activator Sequence (UAS) stably integrated into HEK293 cells was used to screen the Tox21 10K compound library.
Tox21 Assay Protocol Summary: AR-bla cells were dispensed at 2,000 cells/6 uL/well of assay medium into black wall/clear-bottom 1536-well plates using a Multidrop Combi (ThermoFisher Scientific, Waltham, MA) dispenser. After the assay plates were incubated at 37C and 5% CO2 for 4 h, 23 nL of compounds dissolved in DMSO, positive controls or DMSO only was transferred to the assay plate by a Pintool station (Kalypsys, San Diego, CA). The plates were incubated at 37C and 5% CO2 for 16 h. Then 1 uL of LiveBLAzerTM B/G FRET substrate was added using a Bioraptr Flying Reagent Dispenser (FRD) workstation (Beckman Coulter, Indianapolis, IN, USA). The plates were incubated at room temperature for 2 h, and fluorescence intensity was measured by an Envision plate reader (PerkinElmer, Shelton, CT).

Chain of Androgen receptor (Homo sapiens) (P10275 whole entry, looked up): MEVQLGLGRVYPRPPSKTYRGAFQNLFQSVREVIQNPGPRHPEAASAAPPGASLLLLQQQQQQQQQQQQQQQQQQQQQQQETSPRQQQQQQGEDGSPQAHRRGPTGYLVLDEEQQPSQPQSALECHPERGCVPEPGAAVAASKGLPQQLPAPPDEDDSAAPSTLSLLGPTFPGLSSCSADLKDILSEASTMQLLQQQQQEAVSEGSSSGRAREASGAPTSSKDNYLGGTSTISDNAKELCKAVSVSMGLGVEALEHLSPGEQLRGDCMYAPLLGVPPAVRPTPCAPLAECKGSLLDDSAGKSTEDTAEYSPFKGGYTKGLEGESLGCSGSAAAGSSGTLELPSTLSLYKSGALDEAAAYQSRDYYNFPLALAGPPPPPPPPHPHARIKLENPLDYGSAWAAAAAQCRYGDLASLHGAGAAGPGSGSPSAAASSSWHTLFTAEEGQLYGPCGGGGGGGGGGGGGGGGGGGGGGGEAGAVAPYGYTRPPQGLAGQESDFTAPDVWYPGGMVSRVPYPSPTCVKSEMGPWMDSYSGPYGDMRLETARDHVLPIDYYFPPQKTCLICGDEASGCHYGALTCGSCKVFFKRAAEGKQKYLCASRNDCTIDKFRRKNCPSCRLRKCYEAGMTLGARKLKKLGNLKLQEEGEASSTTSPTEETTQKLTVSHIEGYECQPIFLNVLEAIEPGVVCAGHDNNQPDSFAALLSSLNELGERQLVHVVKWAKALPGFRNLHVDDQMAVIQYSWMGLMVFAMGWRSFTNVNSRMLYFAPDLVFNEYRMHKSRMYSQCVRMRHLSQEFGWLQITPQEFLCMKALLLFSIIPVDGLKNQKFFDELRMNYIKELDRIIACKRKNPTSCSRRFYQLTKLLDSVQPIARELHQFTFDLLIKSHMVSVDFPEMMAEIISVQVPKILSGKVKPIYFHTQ

Row | SMILES | outcome
1 | CCCSS/C(CCO)=C(\C)N(C=O)Cc1cnc(C)nc1N | inactive
2 | N[C@@H](CSSC[C@H](N)C(=O)O)C(=O)O | inactive
3 | C[Si](C)(C)Cl | inactive
4 | Oc1ccc(-c2ccccc2)c(Cl)c1 | inactive
5 | COc1ccccc1OCCNCC(O)COc1cccc2[nH]c3ccccc3c12 (configuration not stated) | inactive
6 | O=C1NCCN1CCN1CCC(c2cn(-c3ccc(F)cc3)c3ccc(Cl)cc23)CC1 | inactive
7 | C=CC(C)(CCC=C(C)C)OC(=O)/C=C/c1ccccc1 (configuration not stated) | inactive
8 | Cc1c(C(=O)O)cccc1[N+](=O)[O-] | inactive
9 | Cc1cn[nH]c1 | inactive
10 | CCCCCCCCCCOCC(O)CN (configuration not stated) | inactive
11 | CCN(CC)CCOC(=O)C1(C2CCCCC2)CCCCC1 | inactive
12 | c1ccc(Sc2ccccc2)cc1 | inactive
13 | C=CC(=O)OCCC#N | inactive
14 | C[C@@H]1CC[C@H]2C(C)(C)[C@H]3C[C@@]12CC[C@@]3(C)O | inactive
15 | C=C1C(C)(C)[C@@]2(Cl)C(Cl)[C@]1(Cl)C(Cl)(Cl)C2(Cl)Cl (some centres not stated) | inactive
16 | CN1CCN(C2Cc3ccccc3Sc3ccc(Cl)cc32)CC1 (configuration not stated) | inactive
17 | CC(C)(c1cc(Br)c(OCCO)c(Br)c1)c1cc(Br)c(OCCO)c(Br)c1 | inactive
